Drawing on PubChem BioAssay (Tox21), this text covers Potency, viability change, negative = cytotoxic and activity change, negative = cytotoxicity for 20 compounds.

Assay [1] is described as follows: cAMP Responsive Elements (CRE) small molecule antagonists, cell-based qHTS assay: qHTS cell viability counter screen (AID 2060913). Note: nearly all actives have a fitted effect of over 40% in size. Note: potency is the fitted concentration of half-maximal effect. To be noted: CRE-bla HEK293T viability, CellTiter-Glo luminescence, 5 h; series mostly up to 92.4 µM. Put shortly: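 Steps: cells plated and held 18 hrs at 37 C/5% CO2; compounds and NKH477 (0.25 uM final) added; 3 hrs incubation; reporter substrate read; CellTiter-Glo added to measure cytotoxicity by luminescence.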
A general note: qHTS replaces the single test concentration by a dilution series.

Assay [2] is described as follows: cAMP Responsive Elements (CRE) small molecule agonists, cell-based qHTS assay: qHTS cell viability counter screen (AID 2060914). Note: nearly all actives have a fitted effect of over 50% in size. To be noted: CRE-bla HEK293T viability, CellTiter-Glo luminescence, 5 h; series mostly up to 92.4 µM. Put shortly:
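Cytotoxicity was measured as ATP luminescence (CellTiter-Glo, 30 min at room temperature) in the same wells as the CRE-bla FRET read-out. HEK293T CRE-bla cells had 3 h compound exposure at 37C/5% CO2.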

Results filed as inconclusive are left out. A call without a number means that no potency is given here. Unmarked numbers belong to inactive results. Calls of active or inactive are those of the source. Calls come from the whole dose curve; as a rule, active = well fitted cell-killing curve with a large enough effect in the repeat runs; inconclusive = weak or mixed curves, or effect the other way; inactive = flat fitted curve, though single readings scatter.

Take `CCN(CC)CCNC(=O)COc1ccc(OC)cc1`: the Potency result in assay [1] and in assay [2] was “inactive” each time.
Regarding `CC(=O)N/N=C/c1ccc([N+](=O)[O-])o1`, the Potency result in assay [1] and in assay [2] was “inactive” each time.
For `O=C1Nc2ccc([N+](=O)[O-])cc2C1=O`, the Potency result in assay [1] and in assay [2] was “inactive” in each case.
Consider `N=C(N)N`, for which the Potency result in assay [1] and in assay [2] was “inactive” in each case.
Take `Nc1ccc(Oc2ccc(N)c(N)c2)cc1`: the Potency result in assay [1] and in assay [2] was “inactive” in each case.
As for `CC1=CC[C@@]23C[C@@H]1C(C)(C)[C@@H]2CC[C@H]3C`, the Potency entry in assay [1] and in assay [2] was “inactive” throughout.
Take `COc1cc(C)cc(O)c1`: the Potency result in assay [1] and in assay [2] was “inactive” throughout.
Consider `O=C(NO)C1(NS(=O)(=O)c2ccc(Oc3ccc(F)cc3)cc2)CCOCC1`, for which the Potency entry in assay [1] and in assay [2] was “inactive” in each case.
With `C=C(C)C1CC=C(C)C(OC(C)=O)C1` (stereo not given), the Potency entry in assay [1] and in assay [2] was “inactive” in each case.
Consider `CC(CCO)CC(C)(C)C` (stereo not given), for which the Potency entry in assay [1] and in assay [2] was “inactive” throughout.
For the compound `CCC(C)=O`, the Potency result in assay [1] and in assay [2] was “inactive” each time.
As to `CCOC(N)=O`, the Potency entry in assay [1] and in assay [2] was “inactive” throughout.
As for `O=C1OC(=O)c2cc([N+](=O)[O-])ccc21`, the Potency result in assay [1] and in assay [2] was “inactive” throughout.
Take `c1cc(OCC2CO2)cc(OCC2CO2)c1` (stereo not given): the Potency result in assay [1] and in assay [2] was “inactive” each time.
As to `CCOC(=S)SSC(=S)OCC`, the Potency entry in assay [1] and in assay [2] was “inactive” each time.
As for `CC(C)COCC(CN(Cc1ccccc1)c1ccccc1)N1CCCC1` (stereo not given), the Potency in assay [1] is 29.8 µM (active). For the same compound, in assay [2], the Potency entry is “inactive”.
In the same order, the values of `C1=COCCC1` are “inactive” and “inactive”.
Take `CC1Cc2ccccc2N1NC(=O)c1ccc(Cl)c(S(N)(=O)=O)c1` (stereo not given): the Potency entry in assay [1] and in assay [2] was “inactive” in each case.
Regarding `C/C(=C(\CCOP(=O)(O)O)SC(=O)c1ccccc1)N(C=O)Cc1cnc(C)nc1N`, the viability change, negative = cytotoxic in assay [1] is 1.04% [at 8.39 µM]. The activity change, negative = cytotoxicity in assay [2] is -13.5% [at 8.39 µM].
Regarding `CNCCCCOc1ccccc1Cc1ccccc1`, the Potency result in assay [1] and in assay [2] was “inactive” in each case.
